Test [1] is described as follows: qHTS assay to identify small molecule antagonists of the estrogen related receptor (ERR) signaling pathway from Tox21 library - cell viability counter screen (AID 1224834). Also: nearly all actives have a fitted effect of over 30% in size. Also: potency is read from the fitted curve at half-maximal effect. In outline: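 ERR cells, 2,000/well; 6 h settle at 37 C/5% CO2; pin-tool compound transfer in DMSO; 17.5 h at 37 C; CellTiter-Fluor, 30 min; fluorescence intensity.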
The target of test [2] is Luciferin 4-monooxygenase (Photinus pyralis) (UniProt P08659). Briefly: qHTS assay to identify small molecule inhibitors of firefly luciferase (AID 1224835). Also: nearly all actives have a fitted effect of over 25% in size. Also: potency is read from the fitted curve at half-maximal effect. In outline: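 Biochemical qHTS: compounds run as interplate titrations against purified firefly enzyme, with D-luciferin and ATP each at its KM concentration. Light output recorded by CCD imaging.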
Chain of Luciferin 4-monooxygenase (Photinus pyralis) (P08659 whole entry, looked up): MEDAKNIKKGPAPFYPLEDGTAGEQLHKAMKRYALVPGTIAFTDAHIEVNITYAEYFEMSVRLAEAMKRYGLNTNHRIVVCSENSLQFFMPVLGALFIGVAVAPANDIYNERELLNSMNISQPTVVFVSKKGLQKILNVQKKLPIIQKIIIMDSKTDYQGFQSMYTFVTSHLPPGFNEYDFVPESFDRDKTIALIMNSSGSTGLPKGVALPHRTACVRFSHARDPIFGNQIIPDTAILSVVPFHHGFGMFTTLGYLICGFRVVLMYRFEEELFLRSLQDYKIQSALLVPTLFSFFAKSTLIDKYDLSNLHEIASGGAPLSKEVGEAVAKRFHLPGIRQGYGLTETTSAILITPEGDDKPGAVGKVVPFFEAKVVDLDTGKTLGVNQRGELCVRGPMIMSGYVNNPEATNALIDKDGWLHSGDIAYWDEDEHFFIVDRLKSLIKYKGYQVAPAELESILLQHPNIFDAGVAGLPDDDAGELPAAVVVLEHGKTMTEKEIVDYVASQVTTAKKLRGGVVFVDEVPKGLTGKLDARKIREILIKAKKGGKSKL
A general note: Quantitative high-throughput screening tests each substance at several concentrations.

Test [3] is described as follows: qHTS assay to identify small molecule agonists of the constitutive androstane receptor (CAR) signaling pathway - cell viability counter screen (AID 1224836). Also: nearly all actives have a fitted effect of over 45% in size. Also: potency is read from the fitted curve at half-maximal effect. In outline:
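HepG2-CYP2B6-hCAR, 2500 cells/well, 4 h pre-incubation; cpd 15 conc + PK11195 0.75 uM final; 23 h, 37 C/5% CO2; CellTiter-Fluor, fluorescence.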

The nature of test [4]: qHTS assay to identify small molecule antagonists of the constitutive androstane receptor (CAR) signaling pathway - cell viability counter screen (AID 1224837). Also: nearly all actives have a fitted effect of over 45% in size. Also: potency is read from the fitted curve at half-maximal effect. In outline: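 Viability was measured with CellTiter-Fluor in a HepG2 line carrying stably transfected hCAR and a CYP2B6-2.2kb construct. Cells were exposed for 23 hr at 37 C to 15 compound concentrations with 50 nM CITCO as agonist.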

The target in test [5] is Nuclear receptor subfamily 1 group I member 3 (Homo sapiens) (UniProt Q14994). Briefly: qHTS assay to identify small molecule antagonists of the constitutive androstane receptor (CAR) signaling pathway (AID 1224838).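 Also: HepG2 cells stably expressing hCAR with CYP2B6 luciferase reporter stimulated by CITCO; nearly all actives have a fitted effect of over 40% in size.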 Also: potency is read from the fitted curve at half-maximal effect. In outline: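 Antagonist mode used CITCO at a final 50 nM to activate CAR in human hepatoma HepG2 cells carrying stable hCAR and a 2.2 kb CYP2B6 promoter-luciferase construct. Compounds were tested at 15 concentrations over 24 h, with luminescence as the end point.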
Chain of Nuclear receptor subfamily 1 group I member 3 (Homo sapiens) (Q14994 whole entry, looked up): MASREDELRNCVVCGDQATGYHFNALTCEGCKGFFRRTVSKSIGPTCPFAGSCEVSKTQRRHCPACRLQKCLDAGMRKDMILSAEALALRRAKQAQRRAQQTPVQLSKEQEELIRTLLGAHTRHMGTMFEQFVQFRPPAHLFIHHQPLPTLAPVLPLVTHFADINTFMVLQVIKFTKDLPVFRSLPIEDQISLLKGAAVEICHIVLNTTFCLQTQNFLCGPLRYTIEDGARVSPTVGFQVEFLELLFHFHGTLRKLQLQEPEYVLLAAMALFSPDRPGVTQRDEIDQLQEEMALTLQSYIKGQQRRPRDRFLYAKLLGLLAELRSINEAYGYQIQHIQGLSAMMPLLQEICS

Test [6] in a line: qHTS assay to identify small molecule antagonists of the estrogen related receptor signaling pathway with the pleiotropic PPARgamma coactivator (PGC) from Tox21 10K library - cell viability counter screen (AID 1224840; active = well fitted cell-killing curve with a large enough effect in the repeat runs, not every such curve was filed as active; also: nearly all actives have a fitted effect of over 40% in size). In outline: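 Multiplexed viability counter screen in the PGC/ERR cell line: cells treated with DMSO-dissolved compounds for 17.5 hours at 37 C, then viability measured as CellTiter-Fluor fluorescence.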

A short description of test [7]: qHTS assay to identify small molecule antagonists of the estrogen related receptor signaling pathway with the pleiotropic PPARgamma coactivator (PGC) from Tox21 10K library (AID 1224841; call rule not given here; also: actives are mostly falling curves and most rising ones were filed inactive; nearly all actives have a fitted effect of over 50% in size; also: potency is read from the fitted curve at half-maximal effect). In outline: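 Steps: plate 2,000 PGC/ERR cells per well; incubate 6 h at 37 C with 5% CO2; transfer compounds from DMSO stocks by pin tool; incubate 18 h at 37 C; add One-Glo; measure luminescence 30 min later.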

The nature of test [8]: qHTS assay to identify small molecule agonists of the estrogen related receptor signaling pathway with the pleiotropic PPARgamma coactivator (PGC) from Tox21 10K library (AID 1224842). Also: nearly all actives have a fitted effect of over 15% in size. Also: potency is read from the fitted curve at half-maximal effect. In outline: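 PGC/ERR reporter cell line, 2,000 cells per well, incubated 6 h at 37 C before 23 nL compound in DMSO was added. After 18 h at 37 C, One-Glo luminescence read following 30 min at room temperature.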

Test [9] concerns the target Thyrotropin receptor (Homo sapiens) (UniProt P16473). Briefly: qHTS assay to identify small molecule agonists of the thyroid stimulating hormone receptor (TSHR) signaling pathway (AID 1224843; calls by dose curve; also: nearly all actives have a fitted effect of over 45% in size). In outline:
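Agonist-mode screen: TSHR HEK293 cells received test chemicals for half an hour at room temperature, then HTRF cAMP detection reagents for one hour prior to fluorescence measurement. Each chemical ran as a 15-concentration series, triplicated.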

Test [10] addresses Nuclear receptor subfamily 1 group I member 3 (Homo sapiens) (UniProt Q14994). Description: qHTS assay to identify small molecule agonists of the constitutive androstane receptor (CAR) signaling pathway (AID 1224839). Also: nearly all actives have a fitted effect of over 15% in size. Also: potency is read from the fitted curve at half-maximal effect. In outline: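 HepG2-CYP2B6-hCAR cells, 2500/well, 4 h pre-incubation; compounds 15 conc.; PK11195 0.75 uM final; 24 h, 37 C/5% CO2; ONE-Glo luciferase read.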

SMILES strings stand for the structures. Values joined by “and” are separate entries in the source; they are usually repeats but may differ in a detail not shown here. Identical values can stand only once. Inconclusive results are not listed. More than one record can exist for a structure, and the calls need not agree. Active and inactive are the calls of the source. Unless noted, calls follow the shape of the dose curve; as a rule, active = well fitted curve in the direction sought with a large enough effect in the repeat runs; inconclusive = weak or mixed curves; inactive = no such curve, though single readings can be large; an effect the other way counts as inactive or inconclusive.

Chain of Thyrotropin receptor (Homo sapiens) (P16473 whole entry, looked up): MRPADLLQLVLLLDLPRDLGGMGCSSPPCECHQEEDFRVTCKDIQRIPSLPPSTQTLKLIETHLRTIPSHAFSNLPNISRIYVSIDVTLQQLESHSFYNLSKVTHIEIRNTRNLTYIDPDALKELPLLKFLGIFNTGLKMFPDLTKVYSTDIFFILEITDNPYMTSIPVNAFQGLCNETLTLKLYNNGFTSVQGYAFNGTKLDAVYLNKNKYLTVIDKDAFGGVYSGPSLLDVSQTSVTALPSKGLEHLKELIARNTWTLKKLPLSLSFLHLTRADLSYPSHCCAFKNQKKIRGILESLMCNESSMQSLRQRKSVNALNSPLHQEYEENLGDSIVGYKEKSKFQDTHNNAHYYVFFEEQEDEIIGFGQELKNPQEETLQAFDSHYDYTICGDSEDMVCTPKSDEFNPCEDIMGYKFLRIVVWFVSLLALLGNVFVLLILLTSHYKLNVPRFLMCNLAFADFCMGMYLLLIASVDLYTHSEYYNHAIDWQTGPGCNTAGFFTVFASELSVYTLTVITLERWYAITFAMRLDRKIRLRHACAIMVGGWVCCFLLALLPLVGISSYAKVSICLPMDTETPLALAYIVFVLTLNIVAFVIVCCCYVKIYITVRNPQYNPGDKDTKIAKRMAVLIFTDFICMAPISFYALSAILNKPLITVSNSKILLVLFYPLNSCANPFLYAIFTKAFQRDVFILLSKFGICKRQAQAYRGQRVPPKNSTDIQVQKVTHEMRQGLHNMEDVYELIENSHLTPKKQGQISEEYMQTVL

With `C1=Cc2cccc3cccc1c23`, the Potency result in test [1], in test [2], in test [3], in [4], in test [5] and in test [6] was “inactive” each time. In addition, the Potency entry in test [8] and in test [9] was “inactive” each time. Besides, the Potency in test [7] is 190 nM (active) and inactive.

Consider `Nc1ccc(-c2ccccc2)cc1`, for which the Potency in [1] was 8.87 µM (active) and inactive; in test [2] it was 57.9 µM (active) and 63.3 µM (active); in [10], 30.6 µM (active). The Potency entry in test [3], in test [4], in test [5], in [6] and in [9] was “inactive” in each case.

Consider `COP(=S)(OC)Oc1cc(Cl)c(Cl)cc1Cl`, for which the Potency entry in test [1], in test [2], in test [3], in [4], in test [5] and in test [6] was “inactive” each time. Besides, in test [9], the Potency result is “inactive”. Besides, the Potency in test [10] is 54.1 µM (active).

As to `O=[N+]([O-])c1c(Cl)c(Cl)c(Cl)c(Cl)c1Cl`, the Potency result in test [1], in [2], in [3], in [4], in test [5] and in test [6] was “inactive” each time.

Take `C=CCc1ccc2c(c1)OCO2`: the Potency entry in [1], in [2], in [3], in test [4], in test [5] and in [10] was “inactive” each time. Also, the Potency entry in [6] and in [9] was “inactive” throughout.

Consider `Oc1c(Cl)c(Cl)c(Cl)c(Cl)c1Cl`, for which the Potency result in test [1], in [3], in test [4], in [5], in test [6] and in test [9] was “inactive” throughout. For the same molecule, the Potency is 34.9 µM (active) and inactive in [2]; 21.2 µM (active) and 15.4 µM (active) in test [10].

With `Nn1cnnc1`, the Potency result in test [1], in test [2], in [3], in [4], in [5] and in test [10] was “inactive” throughout. Besides, the Potency result in test [6] and in test [9] was “inactive” throughout.

With `CCC(C)(C)c1ccc(O)cc1`, the Potency entry in [1], in [3], in test [4], in test [6], in test [7] and in test [8] was “inactive” in each case. In addition, in test [9], the Potency entry is “inactive”. The Potency in test [2] is 40.4 µM (active) and 63.3 µM (active).

As to `Nc1cccnc1`, the Potency entry in test [1], in test [2], in test [3], in [4], in [5] and in [10] was “inactive” in each case. In addition, the Potency result in test [6] and in test [9] was “inactive” in each case.

In the case of `Nc1ccncc1`, the Potency entry in test [1], in test [2], in [3], in test [4], in test [5] and in test [10] was “inactive” in each case. The Potency entry in test [6] and in [9] was “inactive” each time.

On to `CCC(=O)O[C@H]1CC[C@H]2[C@@H]3CCC4=CC(=O)CC[C@]4(C)[C@H]3CC[C@]12C`, for which the Potency result in [1], in [2], in [3], in test [4], in [5] and in [10] was “inactive” throughout. Also, the Potency result in [6] and in [9] was “inactive” throughout.

Take `CCOP(=S)(OCC)O/N=C(\C#N)c1ccccc1`: the Potency entry in [1], in test [2], in test [3], in [4], in test [6] and in test [7] was “inactive” each time. Moreover, the Potency entry in test [8] and in [9] was “inactive” throughout.

Turning to `C=CCN(CC=C)C(=O)C(Cl)Cl`, the Potency result in test [1], in test [2], in test [3], in test [4], in test [5] and in [10] was “inactive” in each case. The Potency entry in test [6] and in [9] was “inactive” each time.

Consider `CNC(=O)Oc1cccc2c1OC(C)(C)O2`, for which the Potency result in test [1], in test [2], in [3], in test [4], in test [5] and in [10] was “inactive” throughout. For the same molecule, the Potency result in test [6] and in [9] was “inactive” in each case.

As for `CCN(CC)C(=O)SCc1ccc(Cl)cc1`, the Potency entry in test [1], in test [3], in test [4], in test [6], in test [7] and in test [8] was “inactive” in each case. Moreover, the Potency in test [2] is 35.6 µM (active).

Take `Cc1ccccc1[N+](=O)[O-]`: the Potency entry in test [1], in [2], in test [3], in test [4], in test [5] and in [10] was “inactive” in each case. For the same molecule, the Potency result in test [6] and in test [9] was “inactive” in each case.

With `Nc1ccc(Cl)cc1N`, the Potency entry in test [1], in [6], in [7] and in test [9] was “inactive” throughout. Also, the Potency in test [2] is 13.1 µM (active) and 7.1 µM (active); in test [3], 4.33 µM (active); in [4] it was 6.86 µM (active); in test [5], 0.217 µM (active); in test [8], 8.98 µM (active) and 386 nM (active).

The record behind these values is PubChem BioAssay (Tox21).
